Source: PubChem BioAssay (National Center for Advancing Translational Sciences (NCATS))
A selection: hits, their analogues and other compounds. The true share with any hit is near 3.2%.
GLP-1R inv ag – qHTS of GLP-1 Receptor Inverse Agonists (Inhibition Mode). Glucagon-like peptide 1 receptor (Homo sapiens), P43220. HEK293 GLP-1R CRE-luciferase, luminescence, 24 h; GLP-1R form is constitutively active. Potency, µM (titrated, usually from 38.3 µM), inactives show at the top dose activity change, negative = inhibition, actives largely listed as inhibitors. 410,000 compounds, 1.6% hits. AID 624417, 2012; note: % is set by controls: 0 for no effect and ±100 for the full control effect; nearly all actives have a fitted effect of over 55% in size
Target sequence (P43220 whole entry, looked up): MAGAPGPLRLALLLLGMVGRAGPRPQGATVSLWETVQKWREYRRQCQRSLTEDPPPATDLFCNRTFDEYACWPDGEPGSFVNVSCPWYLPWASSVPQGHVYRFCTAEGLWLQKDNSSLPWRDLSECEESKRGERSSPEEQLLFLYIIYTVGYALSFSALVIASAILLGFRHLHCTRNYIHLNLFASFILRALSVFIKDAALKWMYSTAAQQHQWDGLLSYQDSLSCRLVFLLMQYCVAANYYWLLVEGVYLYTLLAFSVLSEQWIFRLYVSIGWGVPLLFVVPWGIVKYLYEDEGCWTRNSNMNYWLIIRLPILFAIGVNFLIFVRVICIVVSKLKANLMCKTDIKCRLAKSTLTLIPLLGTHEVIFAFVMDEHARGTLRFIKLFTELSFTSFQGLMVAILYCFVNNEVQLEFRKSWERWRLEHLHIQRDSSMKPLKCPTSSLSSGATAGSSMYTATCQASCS
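HEK293 cells stably co-expressing constitutively active GLP-1R and a cAMP-responsive luciferase reporter were seeded in DMEM with 10% Nu serum, given compounds after 12 h, and incubated 24 h at 37 deg C. Luminescence was then read.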
ClpP mod – qHTS Assay for Activators of ClpP; ATP-dependent Clp protease proteolytic subunit (Bacillus subtilis (strain 168)), P80244; purified B. subtilis ClpP, FRET peptide cleavage, 20 min; Potency, µM (titrated, usually from 57.5 µM), for inactives: at the top dose activity change, negative = active; 340,000 compounds, 1.9% hits; active = well fitted falling curve with a large enough effect; inconclusive = small, poorly fitted or top-dose-only effect; inactive = no such curve, though single readings can be large or run the other way; note: the source files actives as falling curves though it sought activators and does not explain the sign; nearly all actives have a fitted effect of over 65% in size
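Buffer: 100 mM Tris/HCl pH8, 100 mM KCl, 0.05% low protease BSA, 2.5% glycerol, 0.01% Tween-20. ClpP 10 microg/mL final; 20 min RT; delta FRET normalized to ADEP and DMSO controls.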
HEK293 tox – qHTS of GLP-1 Receptor Inverse Agonists: Cytotox Screen | HEK293 cAMP-luciferase reporter cells, luminescence, 24 h | Potency, µM (doses to about 38.3 µM), inactives show at the highest dose activity change, negative = inhibition, actives largely listed as inhibitors | 410,000 compounds, 0.13% hits | AID 624418, 2012;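 note: loss of luciferase light is scored as toxicity; % is set by controls: 0 for no effect and ±100 for the full control effect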
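MLSMR compounds, 24 hr on cells at 37 deg C/5% CO2; luminescence after luciferase reagent (12 min RT). Inhibition counted as the undesired cytotoxic outcome.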
GLP1R ag – qHTS of GLP-1 Receptor Agonists; HEK293 GLP-1R CRE-luciferase, luminescence, 4-6 h; cells express a hypersensitive GLP-1R form; Potency, µM (top dose mostly 45.6 µM), for the others: at the top dose activation, actives largely listed as activators; 380,000 compounds, 0.007% hits; AID 624172, 2012; note: % of control where 0% means no effect
An asterisk follows results filed as active; u = inconclusive; x = not tested or not shown; ! = a repeat was not active; [ ] = remark or other dose. Unless noted, calls come from the whole dose curve; as a rule, active = well fitted curve in the direction sought with a large enough effect; inconclusive = small, poorly fitted or top-dose-only effect, or another doubt; inactive = no such curve, though single readings can be large; an effect the other way counts as inactive or inconclusive. Potency is the fitted concentration of half-maximal effect.

SMILES | GLP-1R inv ag | ClpP mod | HEK293 tox | GLP1R ag
CC1(C)Cc2c(c(N3CCOCC3)nc3snc(N)c23)CO1 | 3.98µM* | -16.5% | -28.3% | -21.8%
O=C(c1ccc(Br)cc1)N1CCN(CCc2ccncc2)CC1 | u | 0.5% | 0.2% | x
COCCn1c(=O)[nH]c2cc(C(=O)NCc3ccccc3)ccc2c1=O | 3.0% | 14.1µM* | 6.7% | 0.6%
O=C1N(Cc2cccc(Cl)c2)C[C@@H]2C[C@@H](c3cccc4cccnc34)N3CCC[C@@]123 | u | x | -11.9% | 5.1%
Cc1cc(C)n(-c2nc(NCCO)c3c4c(sc3n2)CCCC4)n1 | 4.47µM* | -22.5% | u | 24.0%
CCc1sc(Nc2cccc(C)c2C)nc1-c1cc2cccc(OC)c2oc1=O | 0.9% | -1.9% | 4.7% | x
CCOC(=O)CSc1nc(-c2ccncc2)ccc1C#N | 94.9% | u | 185.6% | 15.0%
CCOC(=O)NC(=O)COC(=O)c1ccc(Sc2ncn[nH]2)c([N+](=O)[O-])c1 | 4.2% | 15.8µM* | 1.6% | 0.0%
Cc1cc2cc(C(=O)N3CCc4c([nH]c5ccccc45)C3c3ccccn3)ccc2o1 (centres undefined) | u | -2.5% | -6.2% | 8.6%
CCOc1ccccc1NC(=O)c1ccc2ccccc2c1 | -27.5% | x | 31.1% | 16.9%
COC(=O)c1cccc(CN2C(=O)SC(Nc3ccc(Br)cc3)C2=O)c1 (centres undefined) | u | -2.5% | -3.0% | x
CC1(c2ccccc2)O[C@@H]2C[C@H]3[C@@H]4CCC5=CC(=O)C=C[C@]5(C)[C@@]4(F)[C@@H](O)C[C@]3(C)[C@]2(C(=O)CO)O1 (some centres undefined) | 7.94µM* | x | 2.1% | 3.6%
CCS(=O)(=O)NCCc1cc2cc(C)c(C)cc2[nH]c1=O | 5.4% | -6.5% | -16.5% | 3.5%
COc1ccccc1N1CCN(S(=O)(=O)c2ccc3c(c2)NC(=O)C(C)S3)CC1 (centres undefined) | 10µM* | 0.6% | -5.0% | 5.2%
FC(F)(F)c1cccc(NC(=S)N(CCCN2CCCC2)Cc2cccn2Cc2ccc(Cl)cc2)c1 | 6.31µM* | x | -92.6% | 2.7%
CC(=O)c1ccc(NC(=O)c2cnn3c2NC(=C2CC2)C=C3C(F)F)cc1 | x | -5.1% | x | x
Cc1cc(C)cc(NC(=S)N2CCN(c3ncc(C(F)(F)F)cc3Cl)CC2)c1 | -28.5% | x | -5.5% | 5.5%
O=C(COC(=O)C1(c2ccccc2F)CCCC1)NC1CCS(=O)(=O)C1 (centres undefined) | 4.6% | 28.2µM* | 1.1% | 1.4%
Cn1c2ccccc2c2cnn(CC(=O)O)c(=O)c21 | 8.1% | 31.6µM* | 10.7% | -13.6%
O=C(Nc1ccc(Cl)c(S(=O)(=O)N2CCOCC2)c1)c1ccccc1-c1ccc(C(F)(F)F)cc1 | 2.82µM* | 1.3% | 2.4% | 19.1%
CC(C)CC(=O)Nc1ncc([N+](=O)[O-])s1 | u | x | -21.6% | 0.2%
CCc1ccc(OCC(=O)NC(Cc2c[nH]c3ccccc23)C(=O)O)cc1 (centres undefined) | 3.4% | 0.8% | 0.0% | x
NNC(=O)c1cc2c(ccc3ccccc32)o1 | -16.1% | x | 14.8% | 1.5%
COc1ccc(CN2CCC(CNS(=O)(=O)c3cccc(C(F)(F)F)c3)CC2)cc1 | 11.2µM* | x | -28.4% | 5.5%
CC(C)CC(C(=O)NCc1ccc(F)cc1)N1Cc2ccccc2C1=O (centres undefined) | -43.5% | -0.6% | 5.0% | x
SMILES | GLP-1R inv ag | ClpP mod | HEK293 tox | GLP1R ag
Cc1cc(N2CCN(C)CC2)nc2ccc(NC(=O)Nc3ccccc3)cc12 | u | 4.0% | -2.7% | x
N#Cc1nc(Cc2ccccc2)oc1NCc1ccccc1Cl | u | -2.9% | 5.8% | 31.3%
CCOc1ccc(-c2cc(NC(=O)c3ccc(C)cc3)c(C(=O)OC)s2)cc1 | 4.7% | u | 2.8% | x
CC(C)(Oc1ccc(Cl)cc1)C(=O)NC1CCCCC1 | u | 20µM* | 22.7% | 0.3%
COc1ccccc1NC(=O)CN1CCN(CC(=O)Nc2ccc(Cl)c(C(F)(F)F)c2)CC1 | 3.98µM* | 0.9% | u | -0.8%
O=C1C=CC(=C(c2ccc(O)cc2)c2ccc(O)cc2)C=C1 | 5.62µM* | -0.1% | 8.91µM* | -6.4%
CCn1cc(C(=O)NCCC(C)C)c(=O)c2cc(S(=O)(=O)N(C)C3CCCCC3)ccc21 | 7.3% | 0.0% | 2.0% | 0.3%
CCOc1cc(/C=N/N=C(N)N)ccc1OCc1ccc(Cl)cc1 | 11.2µM* | -22.0% | u | -32.2%
COCc1ccc(-c2c(-c3ccc(OC)cc3)oc(=O)c3cc(OC)c(OC)cc23)cc1 | u | 31.6µM* | -13.3% | 26.1%
CCOc1ccc(Cl)cc1C1CC(=O)Nc2cc(OC)c(OC)c(OC)c21 (centres undefined) | 3.5% | -0.8% | 2.7% | -1.0%
CC1=NN(/C(=N\c2nnc(C)s2)Nc2ccc(C)cc2)[C@H](c2ccc(C)cc2)S1 | 10µM* | 2.1% | -13.3% | -2.4%
